Source: PubChem
Most compounds without a hit are left out; they make up all but 5.9% or so of the library.
GLP-1R inv ag = GLP-1 receptor (human) inverse agonism. HEK293 GLP-1R CRE-luciferase, luminescence, 24 h; GLP-1R form is constitutively active. AID 624417. 410,000 tested, 1.6% active. Potency, µM (titrated, usually from 38.3 µM), most hits filed as inhibitors. P43220; also: nearly all actives have a fitted effect of over 55% in size
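Inverse agonists were sought by their lowering of basal cAMP reporter luciferase output in HEK293 cells stably carrying constitutively active human GLP-1R, after 24 h compound treatment.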
GLP1R ag = agonists of human GLP-1 receptor; HEK293 GLP-1R CRE-luciferase, luminescence, 4-6 h; cells express a hypersensitive GLP-1R form; Potency, µM (top dose mostly 45.6 µM), hits mostly activators; 380,000 tested, 0.007% active
GLP1R cytotox = cytotoxic in the GLP-1 receptor inverse agonist counter-screen; 410,000 tested, 0.13% active; Potency, µM (top dose mostly 38.3 µM), actives largely listed as inhibitors; HEK293 cAMP-luciferase reporter cells, luminescence, 24 h;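 also: loss of luciferase light is scored as toxicity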
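Luminescence readout: signal drop marks cytotoxicity. Plated cells grew 12 h at 37 °C, 5% CO2, received 23 nL compound for 24 h, then got luciferase reagent, read after 12 min at RT.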
VP16 counter = Gal4-VP16 reporter inhibition counter-screen. Drosophila S2 Gal4-VP16 UAS-luciferase, luminescence, 20 h. Potency, µM (highest dose often 53.6 µM), actives largely listed as inhibitors. 310,000 tested, 3.5% active;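 also: Gal4-VP16 expression switched on by copper sulfate through the metallothionein promoter; nearly all actives have a fitted effect of over 50% in size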
RORgamma inh = blocks mouse ROR gamma transcriptional activity. P51450. Drosophila S2 Gal4-RORgamma UAS-luciferase reporter, 20 h. Potency, µM (titrated, usually from 53.6 µM), actives largely listed as inhibitors. 310,000 tested, 5.4% active; also: nearly all actives have a fitted effect of over 60% in size
Target sequence (P51450 whole entry, looked up, the tested form may be a part): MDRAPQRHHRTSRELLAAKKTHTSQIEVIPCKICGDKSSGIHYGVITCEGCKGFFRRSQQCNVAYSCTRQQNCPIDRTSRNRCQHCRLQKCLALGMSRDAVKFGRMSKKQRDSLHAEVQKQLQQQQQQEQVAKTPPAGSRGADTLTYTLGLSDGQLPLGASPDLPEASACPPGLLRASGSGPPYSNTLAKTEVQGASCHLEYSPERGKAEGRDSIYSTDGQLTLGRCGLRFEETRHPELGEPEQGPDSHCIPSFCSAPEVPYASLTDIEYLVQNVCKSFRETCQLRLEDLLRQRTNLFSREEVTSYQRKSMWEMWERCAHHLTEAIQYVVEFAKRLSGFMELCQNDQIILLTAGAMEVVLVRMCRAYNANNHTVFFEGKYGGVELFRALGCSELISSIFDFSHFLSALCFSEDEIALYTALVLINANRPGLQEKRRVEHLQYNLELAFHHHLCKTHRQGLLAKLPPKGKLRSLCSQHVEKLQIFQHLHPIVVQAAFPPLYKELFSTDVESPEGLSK
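Read-out: Photinus luciferase luminescence; inhibitors lower reporter signal. Insect Schneider cells with Gal4-ROR gamma fusion under metallothionein promoter, UAS reporter; 700 uM final copper sulfate induction, 20 hr, ambient temperature.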
Hits are given with their value; i = inactive; ? = inconclusive; nt = no result shown; [ ] = remark or other dose. Calls follow the shape of the dose curve; as a rule, active = well fitted curve in the direction sought with a large enough effect; inconclusive = small, poorly fitted or top-dose-only effect, or another doubt; inactive = no such curve, though single readings can be large; an effect the other way counts as inactive or inconclusive.

SMILES	GLP-1R inv ag	GLP1R ag	GLP1R cytotox	VP16 counter	RORgamma inh
O=C(N/N=C/C1CC=CCC1)c1ccc(Cl)cc1O (stereo not drawn)	i	i	i	10µM	13µM
OC[C@@H]1[C@@H](c2ccc(F)cc2)C(c2ccc(F)cc2)=NN1c1ccccc1	nt	nt	nt	i	i
O=C(N/N=C/c1cc(Br)cc(Cl)c1O)c1ccc2c(c1)OCO2	2.51µM	i	?	nt	nt
CC(=O)NC(c1cc(Cl)c2cccnc2c1O)C(C)C (stereo not drawn)	nt	i	nt	nt	nt
O=C(NNc1nc(N2CCOCC2)nc(N2CCOCC2)n1)c1ccccc1	i	i	i	nt	nt
COC(=O)N1[C@H](C)C=C[C@]1(Cc1ccccc1)C(=O)NCc1ccc(N(C)C)cc1	nt	nt	nt	i	i
NCCCC[C@H](NC(=O)[C@@H]1CCCN1C(=O)[C@@H]1CSSC[C@H](NC(=O)CNC(=O)CNC(=O)CN)C(=O)N[C@@H](Cc2ccc(O)cc2)C(=O)N[C@@H](Cc2ccccc2)C(=O)N[C@@H](CCC(N)=O)C(=O)N[C@@H](CC(N)=O)C(=O)N1)C(=O)NCC(N)=O	nt	i	nt	nt	nt
CCN(CC)CCCNC(=O)c1ccc2c(Cl)c3c(nc2c1)CCCC3	4.47µM	i	?	i	i
O=C(CCCn1c(=S)[nH]c2cc3c(cc2c1=O)OCO3)N1CCc2ccccc2C1	i	i	i	?	13µM
O=C(CN1C(=O)COc2ccc(S(=O)(=O)N3CCCCCC3)cc21)N1CCN(c2ccc(F)cc2)CC1	?	i	i	nt	nt
CC(=O)c1cccc(NC(=S)NC(=O)c2ccccc2Br)c1	i	i	i	i	11.2µM
CCOC(=O)c1ccc(N2CCN(c3ccccc3OC)CC2)c(NC(=O)Nc2ccc(CC)cc2)c1	i	nt	i	nt	nt
COc1cccc(-c2nnc(NC(=O)c3ccc(Cl)s3)o2)c1	?	i	?	0.22µM	0.25µM
CC/C=C/[C@@H](c1ccccc1)[C@H](C)C(O)CC(=O)SC(C)(C)C (stereo partly drawn)	nt	nt	nt	i	i
CCC(C)NC(=O)c1sc2nc(C)c(C(=O)Nc3ccc(C)cc3C)c(-c3ccccc3Cl)c2c1N (stereo not drawn)	?	nt	i	nt	nt
Clc1ccc(-c2nc(CSc3ccccn3)cs2)cc1	?	i	i	nt	nt
CS(=O)(=O)c1ccccc1-c1nnc(NC(=O)c2ccc(S(=O)(=O)N3CCCC3)cc2)o1	i	i	i	nt	nt
Cc1ccc(N(CC(=O)NCc2ccc(OC(C)C)cc2)S(=O)(=O)N(C)C)cc1	i	nt	i	nt	nt
CC/C(O)=C(/C#N)c1nnc2n1CCCCC2	i	i	i	?	20µM
O=C(CCCOc1ccccc1)Nc1cccc(S(=O)(=O)N2CCOCC2)c1	i	i	i	nt	nt
O=C1c2cccc3c([N+](=O)[O-])ccc(c23)C(=O)N1c1ccc(Cl)cn1	i	i	i	7.9µM	?
O=C(Nc1ccc(N2CCOCC2)c(Cl)c1)c1ccc(Cl)cc1	i[0.307 µM]	i	i[0.307 µM]	i[10 µM]	i
CCOC(=O)Cc1cc(=O)n2[nH]c(C)c(-c3ccc(OC)cc3)c2n1	i	i	i	nt	i[0.365 µM]
COc1ccc(Cl)cc1C(Nc1cccnc1)c1ccc2cccnc2c1O (stereo not drawn)	i	i	i	2.2µM	1.1µM
O=C(NC(=S)Nc1ccc(NC(=O)c2cccs2)cc1)c1ccco1	?	i	i	?	?
SMILES	GLP-1R inv ag	GLP1R ag	GLP1R cytotox	VP16 counter	RORgamma inh
CC(C)=CCC/C(C)=C\CC/C(C)=C\CC/C=C(\C)CC/C=C(\C)CCC=C(C)C	nt	i	nt	nt	nt
CCC(=O)O[C@@]1(C(=O)CCl)C(C)CC2C3CCC4=CC(=O)C=C[C@@]4(C)[C@]3(F)C(O)C[C@]21C (stereo partly drawn)	nt	i	nt	i	?
COCCN(Cc1nc(-c2ccc(-c3ccccc3)cc2)oc1C)C(C)C	i	i	?	?	11µM
C=CCn1c(-c2ccccn2)n[nH]c1=S	i	i	i	nt	nt
O=C(CCC(=O)N/N=C/c1ccco1)N/N=C/c1ccco1	i	i	i	i	i
C/C(=N\NC(=O)c1ccc(Cl)cc1)c1cccc(NC(=O)C(C)C)c1	i	i	i	i	11.2µM
COc1cc2nc(SCc3cccc(Cl)c3)n3nc(CCn4nc(C)cc4C)nc3c2cc1OC	i	i	i	nt	nt
Oc1c(C(Nc2ccccn2)c2cccnc2)cc(Cl)c2cccnc12 (stereo not drawn)	?	i	i	4.5µM	4µM
COc1ccccc1-n1cc(-c2ccc([N+](=O)[O-])cc2)[nH]c1=S	i	i	i	i	1.58µM
COc1cccc2cc(-c3ccnc(=S)[nH]3)oc12	nt	nt	nt	?	2.8µM
O=C(O)c1c(Cl)c(Cl)c(Cl)c(Cl)c1-c1c2cc(I)c(=O)c(I)c-2oc2c(I)c(O)c(I)cc12	nt	i	nt	?	14µM
Cc1ccc(Cl)cc1NC(=O)C1CCN(c2nnc(C)c3c(C)n(-c4ccccc4)nc23)CC1	i	nt	i	nt	nt
CCOc1ccc(CNC(=O)c2oc3c(c2C)-c2nn(Cc4cccc(Cl)c4)cc2CC3)cc1	11µM	nt	i	nt	nt
COc1cccc(/C=N/N=C(\N)c2nonc2N)c1O	?	i	?	0.63µM	0.1µM
COc1ccc(/C=C2/SC(=S)N(CCC(=O)O)C2=O)cc1	i	i	i	?	5µM
CS(=O)(=O)c1ncc(Cl)c(C(=O)N(Cc2ccc(Cl)cc2)Cc2ccco2)n1	8.9µM	nt	?	nt	nt
NCCC[C@@H](CC(=O)N[C@@H]1CCCC[C@H]1C(=O)N[C@H](CC(=O)N[C@@H](CCC(=O)O)CC(=O)O)Cc1c[nH]c2ccccc12)NC(=O)C[C@H](Cc1ccccc1)NC(=O)[C@@H]1CCCC[C@H]1N	nt	nt	nt	i	i
COc1ccc(-c2ccc(C3C4C=CCC(C)C4C(=O)N3Cc3ccccc3)c(F)c2)cc1C (stereo not drawn)	nt	nt	nt	i	i
Cc1cccc(N2CCN(Cc3cc(=O)oc4cc(C)ccc34)CC2C)c1 (stereo not drawn)	i	nt	i	nt	nt
O=C(NC(=S)NNC(=O)[C@H]1C[C@@H]1c1ccccc1)c1cccc(F)c1	i	i	i	?	11µM
C=CCn1c(-c2cccn(Cc3ccc(Cl)cc3Cl)c2=O)n[nH]c1=S	i	i	?	10µM	2.5µM
O=C(Nc1nnc(-c2cccs2)o1)c1ccc(S(=O)(=O)N2CCOCC2)cc1	i	i	i	1.6µM	0.71µM
COc1ccccc1CNC(=O)CCn1c(=O)c2ccccc2n(CC(=O)Nc2ccc(C)cc2Cl)c1=O	i	i	i	nt	nt
COc1ccc(C(=O)N/N=C/c2ccc(OC)c(COc3ccc(F)cc3F)c2)cc1	?	i	i	?	13µM
Cc1cccc(C(=O)NC(=S)NNC(=O)COc2ccc(Cl)cc2)c1	i	i	i	?	4µM
SMILES	GLP-1R inv ag	GLP1R ag	GLP1R cytotox	VP16 counter	RORgamma inh
O=C(NC(=S)Nc1ccccc1N1CCCC1)c1ccccc1[N+](=O)[O-]	?	i	?	4µM	2.8µM
Cc1ccc(F)cc1NC(=O)N1CCN(c2ccnc3cc(Cl)ccc23)CC1	?	i	i	i	i
CNC(=O)NC(=O)C(C)OC(=O)CCCc1nc2ccccc2s1 (stereo not drawn)	i	i	i	i	i
COc1ccc(CNS(=O)(=O)c2ccc(N3CCCCS3(=O)=O)cc2)cc1	i	nt	i	nt	nt
Cc1[nH]n(-c2ccccc2)c(=S)c1C=NCCCN=Cc1c(C)[nH]n(-c2ccccc2)c1=S	?	i	?	1.8µM	0.63µM
O=[N+]([O-])c1ccc2c(c1)[nH]c(=S)n2-c1ccccc1	i	i	i	i	5µM
O=C(N/N=C/c1ccccn1)c1ccco1	i	i	i	i	i
O=C(CSc1nc2c(c(=O)[nH]1)CN(Cc1ccc3c(c1)OCO3)CC2)Nc1ccc(F)cc1	i	nt	i	nt	nt
COc1cc(/C=N/NC(=O)c2ccc3c(c2)OCO3)ccc1O	i	i	i	7.08µM	8.91µM
